Results from paper PMC5540273 (PLoS ONE, 2017).

Tests used:
Settings in all cases: concentration: 1 μM, replicates: in singlicate; n = 1
MEK5 = test system: T1, MEK5
T1 construct: gene MAP2K5

MEK6 = test system: T2, MEK6
T2 construct: gene MAP2K6

MELK = test system: MELK
MERTK = test system: MERTK
MET = test system: MET
MINK = test system: T3, MINK
T3 construct: gene MINK1

MKK7 = test system: MKK7
MKNK1 = test system: MKNK1
MKNK2 = test system: MKNK2
MLCK = test system: T4, MLCK
T4 construct: gene MYLK3

MLK1 = test system: T5, MLK1
T5 construct: gene MAP3K9

MLK2 = test system: MLK2
MLK3 = test system: MLK3
MRCKA = test system: MRCKA
MRCKB = test system: T6, MRCKB
T6 construct: gene CDC42BPB

MST1R = test system: MST1R
MST1 = test system: T7, MST1
T7 construct: gene STK4

MST2 = test system: T8, MST2
T8 construct: gene STK3

MST3 = test system: T9, MST3
T9 construct: gene STK24

MST4 = test system: MST4
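Note: KINOMEscan kinase panel screen.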

SMILES | %Inh (MEK5) [%] | %Inh (MEK6) [%] | %Inh (MELK) [%] | %Inh (MERTK) [%] | %Inh (MET) [%] | %Inh (MINK) [%] | %Inh (MKK7) [%] | %Inh (MKNK1) [%] | %Inh (MKNK2) [%] | %Inh (MLCK) [%] | %Inh (MLK1) [%] | %Inh (MLK2) [%] | %Inh (MLK3) [%] | %Inh (MRCKA) [%] | %Inh (MRCKB) [%] | %Inh (MST1R) [%] | %Inh (MST1) [%] | %Inh (MST2) [%] | %Inh (MST3) [%] | %Inh (MST4) [%]
COC(=O)Nc1nc2ccc(Oc3ccc(NC(=O)Nc4cc(C(F)(F)F)ccc4F)cc3)cc2[nH]1.Cl [GW654607] | 94.2 | 7 | 0 | 98.5 | 88 | 15 | 0 | 73 | 94.9 | 0 | 2 | 21 | 1 | 15 | 0 | 61 | 6 | 0 | 6 | 8
CCn1c(-c2nonc2N)nc2c(-c3ccccc3)ncc(OCCCN)c21.O=C(O)C(F)(F)F.O=C(O)C(F)(F)F [GSK260205] | 92.8 | 0 | 20 | 7 | 21 | 95.7 | 0 | 0 | 1 | 9 | 0 | 0 | 0 | 99.9 | 99.3 | 45 | 52 | 0 | 38 | 71
CC(C)(C)c1ccc(C(=O)Nc2cn3cc(-n4ccnc4)ccc3n2)cc1 | 99 | 0 | 0 | 0 | 0 | 18 | 0 | 8 | 0 | 19 | 18 | 0 | 0 | 28 | 0 | 28 | 7 | 3 | 0 | 0
CS(=O)(=O)c1cccc(CNc2nc(Nc3ccc4c(c3)CCC(=O)N4)ncc2C(F)(F)F)c1 | 48 | 0 | 26 | 56 | 83 | 85 | 0 | 0 | 58 | 0 | 99.7 | 93.9 | 96.4 | 0 | 0 | 1 | 0 | 11 | 0 | 25
CN(C)CCOc1ccc(-c2cc(-c3ccc(Cl)c(O)c3)c(-c3ccncc3)[nH]2)cc1.Cl.Cl [SB-684387] | 21 | 0 | 15 | 0 | 43 | 36 | 0 | 7 | 4 | 13 | 0 | 0 | 0 | 8 | 5 | 34 | 0 | 17 | 0 | 0
COc1cc(Nc2ccnc3cc(-c4ccncc4)ccc23)cc(OC)c1OC.Cl [GW494610] | 99.8 | 0 | 18 | 13 | 13 | 95.1 | 23 | 28 | 14 | 0 | 2 | 27 | 21 | 0 | 4 | 41 | 9 | 0 | 0 | 0
Cc1ccc(NC(=O)c2ccc(Cl)c(Cl)c2)cc1-c1ccc(C(=O)Nc2ccncc2)cc1 [GSK1398460] | 27 | 5 | 0 | 36 | 0 | 6 | 0 | 11 | 0 | 0 | 7 | 16 | 20 | 25 | 32 | 31 | 8 | 0 | 6 | 0
CN(C)c1ncnc2nc[nH]c12 [SKF-31736] | 51 | 0 | 0 | 10 | 0 | 2 | 20 | 0 | 0 | 0 | 0 | 0 | 0 | 11 | 0 | 0 | 0 | 0 | 19 | 1
COc1ccc(C)c(Nc2ccnc(Nc3ccc(-c4cnc[nH]4)cc3)n2)c1.Cl [GW784041] | 99.7 | 0 | 34 | 7 | 15 | 44 | 0 | 8 | 0 | 0 | 30 | 12 | 0 | 20 | 5 | 0 | 23 | 38 | 17 | 0
Fc1cc(Cl)ccc1Nc1ccnc2cc(-c3ccc(CN4CCSCC4)o3)ccc12 [GW560106] | 99.8 | 0 | 0 | 40 | 28 | 63 | 0 | 1 | 45 | 5 | 14 | 0 | 13 | 0 | 4 | 31 | 30 | 0 | 0 | 0
CC(C)NCC(Cc1ccccc1)NC(=O)c1cc(Br)c(-c2ccnc3[nH]ccc23)s1.Cl.Cl (centres unmarked) [GSK1383281] | 3 | 79 | 97.5 | 39 | 17 | 37 | 0 | 0 | 90.5 | 13 | 4 | 0 | 0 | 25 | 89 | 43 | 0 | 0 | 0 | 26
Cc1cc(-c2c(-c3ccc(F)cc3)ncn2CCCN2CCOCC2)nc(N)n1 [SB-222517] | 26 | 29 | 0 | 0 | 0 | 15 | 0 | 0 | 0 | 0 | 5 | 49 | 0 | 0 | 20 | 18 | 13 | 20 | 5 | 1
CC(=O)Nc1cn2nc(Oc3cccc(NC(=O)c4cccc(C(F)(F)F)c4)c3)ccc2n1 | 93.3 | 5 | 20 | 73 | 16 | 22 | 0 | 0 | 0 | 0 | 2 | 23 | 6 | 7 | 0 | 0 | 27 | 0 | 1 | 0
Cc1ccc(Nc2ccnc(Nc3ccc(C)c(F)c3)n2)cc1O.Cl [GW582868] | 92.8 | 0 | 0 | 38 | 0 | 0 | 0 | 0 | 7 | 24 | 60 | 0 | 45 | 0 | 0 | 18 | 0 | 9 | 0 | 0
O=C(Nc1n[nH]c2nc(-c3ccccc3O)ccc12)C1CC1 [SB-711880] | 63 | 0 | 0 | 27 | 0 | 74 | 0 | 0 | 38 | 57 | 0 | 0 | 0 | 4 | 0 | 10 | 0 | 16 | 0 | 20
CSc1ccc(NC2=C(c3ccc(Cl)cc3)C(=O)NC2=O)cc1 [SB-317658] | 22 | 3 | 0 | 0 | 0 | 0 | 0 | 14 | 0 | 29 | 0 | 4 | 0 | 0 | 0 | 33 | 29 | 45 | 0 | 6
COc1ccc(NC(=O)c2ccoc2)cc1-c1ccc(C(=O)NCC2CC2)cc1 [GW810437] | 41 | 16 | 29 | 0 | 0 | 7 | 0 | 0 | 13 | 0 | 0 | 25 | 0 | 0 | 19 | 0 | 22 | 8 | 1 | 0
CC(C)c1nc(-c2cccc(NS(=O)(=O)c3c(F)cccc3F)c2)c(-c2ccnc(Nc3ccc(N4CCOCC4)nc3)n2)s1.Cl [GSK1723980] | 99.9 | 37 | 47 | 50 | 42 | 17 | 0 | 10 | 98.8 | 0 | 89 | 34 | 73 | 18 | 0 | 17 | 0 | 0 | 13 | 16
CCNc1nccc(-c2c(-c3ccc(F)cc3)ncn2C2CCN(C)CC2)n1 | 19 | 15 | 11 | 25 | 0 | 30 | 0 | 0 | 0 | 0 | 0 | 7 | 0 | 0 | 0 | 0 | 0 | 38 | 21 | 0
